We go through one compound from ChEMBL document CHEMBL2218924, “A broad activity screen in support of a chemogenomic map for kinase signalling research and drug discovery” (Biochem J, 2013).

The target of test [1] is T1, Serine/threonine-protein kinase TBK1 (Homo sapiens) (UniProt Q9UHD2).
T1 sequence (whole entry): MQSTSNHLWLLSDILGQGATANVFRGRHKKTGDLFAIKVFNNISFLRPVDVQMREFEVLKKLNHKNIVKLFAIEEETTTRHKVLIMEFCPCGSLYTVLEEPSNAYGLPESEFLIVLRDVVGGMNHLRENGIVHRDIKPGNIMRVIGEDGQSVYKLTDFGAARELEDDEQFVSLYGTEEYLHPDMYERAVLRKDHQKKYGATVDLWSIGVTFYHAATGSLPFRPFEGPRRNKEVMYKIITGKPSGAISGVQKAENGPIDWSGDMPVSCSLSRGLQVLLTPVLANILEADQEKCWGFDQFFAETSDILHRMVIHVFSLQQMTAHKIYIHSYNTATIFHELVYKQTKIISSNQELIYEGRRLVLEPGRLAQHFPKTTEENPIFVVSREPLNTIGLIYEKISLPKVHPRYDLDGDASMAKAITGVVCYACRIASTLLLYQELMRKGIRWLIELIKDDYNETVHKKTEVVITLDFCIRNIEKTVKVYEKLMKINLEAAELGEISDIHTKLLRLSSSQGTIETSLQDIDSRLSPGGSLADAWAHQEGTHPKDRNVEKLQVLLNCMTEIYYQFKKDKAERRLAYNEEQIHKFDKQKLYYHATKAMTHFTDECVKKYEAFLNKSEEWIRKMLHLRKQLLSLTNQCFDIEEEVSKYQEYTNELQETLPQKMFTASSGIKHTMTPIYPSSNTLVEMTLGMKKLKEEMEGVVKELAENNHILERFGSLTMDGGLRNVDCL
The following applies: at 10 µM.

The target in test [2] is T2, TGF-beta receptor type-1 (Homo sapiens) (UniProt P36897).
T2 sequence (whole entry): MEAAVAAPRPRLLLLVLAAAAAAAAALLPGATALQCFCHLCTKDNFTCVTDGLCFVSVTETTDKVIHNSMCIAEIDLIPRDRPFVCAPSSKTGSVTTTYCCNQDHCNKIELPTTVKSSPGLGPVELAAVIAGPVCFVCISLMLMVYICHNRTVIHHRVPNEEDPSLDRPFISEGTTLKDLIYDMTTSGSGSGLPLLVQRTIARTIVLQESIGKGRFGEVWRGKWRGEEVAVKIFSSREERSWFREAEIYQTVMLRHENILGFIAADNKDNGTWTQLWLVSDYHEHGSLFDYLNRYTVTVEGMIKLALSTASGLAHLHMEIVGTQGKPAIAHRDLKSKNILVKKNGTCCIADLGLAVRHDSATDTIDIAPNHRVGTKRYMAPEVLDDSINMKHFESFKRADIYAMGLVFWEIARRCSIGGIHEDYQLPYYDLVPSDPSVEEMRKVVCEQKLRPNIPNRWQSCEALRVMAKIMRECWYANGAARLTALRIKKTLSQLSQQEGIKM
The following applies: at 1 µM.

Test [3] addresses T2, TGF-beta receptor type-1 (Homo sapiens). Particulars: at 10 µM.
The target in test [4] is Insulin-like growth factor 1 receptor (Homo sapiens) (UniProt P08069). Particulars: at 1 µM.
Test [5] shares this target. The following applies: at 10 µM.
Test [6] has as its target T3, Inhibitor of nuclear factor kappa-B kinase subunit alpha (Homo sapiens) (UniProt O15111).
T3 sequence (whole entry): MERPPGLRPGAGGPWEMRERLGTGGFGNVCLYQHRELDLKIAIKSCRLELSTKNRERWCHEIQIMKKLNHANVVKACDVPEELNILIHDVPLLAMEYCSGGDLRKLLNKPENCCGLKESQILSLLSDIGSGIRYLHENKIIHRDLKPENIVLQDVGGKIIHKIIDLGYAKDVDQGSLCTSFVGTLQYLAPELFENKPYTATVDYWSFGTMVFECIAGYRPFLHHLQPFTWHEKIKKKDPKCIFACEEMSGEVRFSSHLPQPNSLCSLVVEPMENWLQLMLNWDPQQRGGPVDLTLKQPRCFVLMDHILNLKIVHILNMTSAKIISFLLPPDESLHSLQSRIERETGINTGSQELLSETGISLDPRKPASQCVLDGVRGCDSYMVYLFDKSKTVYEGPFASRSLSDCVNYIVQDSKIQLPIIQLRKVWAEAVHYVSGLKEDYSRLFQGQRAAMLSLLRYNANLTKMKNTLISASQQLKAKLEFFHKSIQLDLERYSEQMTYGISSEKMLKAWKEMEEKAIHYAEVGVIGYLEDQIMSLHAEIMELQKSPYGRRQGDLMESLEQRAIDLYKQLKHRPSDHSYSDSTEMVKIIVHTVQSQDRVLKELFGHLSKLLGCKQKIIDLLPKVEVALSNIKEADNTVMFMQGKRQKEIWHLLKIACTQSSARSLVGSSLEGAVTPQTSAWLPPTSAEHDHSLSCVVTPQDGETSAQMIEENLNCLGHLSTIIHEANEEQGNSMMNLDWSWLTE
The following applies: at 1 µM.

In test [7] the target is T3, Inhibitor of nuclear factor kappa-B kinase subunit alpha (Homo sapiens). Particulars: at 10 µM.
Test [8] deals with T4, Inhibitor of nuclear factor kappa-B kinase subunit beta (Homo sapiens) (UniProt O14920).
T4 sequence (whole entry): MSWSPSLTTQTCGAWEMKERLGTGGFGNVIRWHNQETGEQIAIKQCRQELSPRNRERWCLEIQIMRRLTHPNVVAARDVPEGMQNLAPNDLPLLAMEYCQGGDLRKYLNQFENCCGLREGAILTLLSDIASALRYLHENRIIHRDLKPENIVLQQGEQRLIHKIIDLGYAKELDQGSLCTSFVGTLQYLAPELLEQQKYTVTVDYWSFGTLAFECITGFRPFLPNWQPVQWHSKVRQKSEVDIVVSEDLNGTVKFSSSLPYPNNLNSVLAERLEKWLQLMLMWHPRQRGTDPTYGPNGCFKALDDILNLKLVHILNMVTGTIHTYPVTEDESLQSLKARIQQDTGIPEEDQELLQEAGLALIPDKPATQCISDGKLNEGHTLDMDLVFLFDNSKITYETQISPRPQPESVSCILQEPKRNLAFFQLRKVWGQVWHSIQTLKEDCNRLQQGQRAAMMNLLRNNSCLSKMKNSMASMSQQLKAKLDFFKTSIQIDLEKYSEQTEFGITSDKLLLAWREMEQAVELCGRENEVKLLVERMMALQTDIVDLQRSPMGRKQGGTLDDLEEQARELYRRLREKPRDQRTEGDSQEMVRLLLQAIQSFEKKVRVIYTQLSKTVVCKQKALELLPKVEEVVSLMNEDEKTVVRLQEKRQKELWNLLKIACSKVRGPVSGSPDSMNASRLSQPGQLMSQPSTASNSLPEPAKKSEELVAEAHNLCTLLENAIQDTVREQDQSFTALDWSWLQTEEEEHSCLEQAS
The following applies: at 1 µM.

In test [9] the target is T4, Inhibitor of nuclear factor kappa-B kinase subunit beta (Homo sapiens). The following applies: at 10 µM.
In test [10] the target is Insulin receptor (Homo sapiens) (UniProt P06213). The following applies: at 1 µM.
Chain of Insulin receptor (Homo sapiens) (P06213 28-758 limits assumed): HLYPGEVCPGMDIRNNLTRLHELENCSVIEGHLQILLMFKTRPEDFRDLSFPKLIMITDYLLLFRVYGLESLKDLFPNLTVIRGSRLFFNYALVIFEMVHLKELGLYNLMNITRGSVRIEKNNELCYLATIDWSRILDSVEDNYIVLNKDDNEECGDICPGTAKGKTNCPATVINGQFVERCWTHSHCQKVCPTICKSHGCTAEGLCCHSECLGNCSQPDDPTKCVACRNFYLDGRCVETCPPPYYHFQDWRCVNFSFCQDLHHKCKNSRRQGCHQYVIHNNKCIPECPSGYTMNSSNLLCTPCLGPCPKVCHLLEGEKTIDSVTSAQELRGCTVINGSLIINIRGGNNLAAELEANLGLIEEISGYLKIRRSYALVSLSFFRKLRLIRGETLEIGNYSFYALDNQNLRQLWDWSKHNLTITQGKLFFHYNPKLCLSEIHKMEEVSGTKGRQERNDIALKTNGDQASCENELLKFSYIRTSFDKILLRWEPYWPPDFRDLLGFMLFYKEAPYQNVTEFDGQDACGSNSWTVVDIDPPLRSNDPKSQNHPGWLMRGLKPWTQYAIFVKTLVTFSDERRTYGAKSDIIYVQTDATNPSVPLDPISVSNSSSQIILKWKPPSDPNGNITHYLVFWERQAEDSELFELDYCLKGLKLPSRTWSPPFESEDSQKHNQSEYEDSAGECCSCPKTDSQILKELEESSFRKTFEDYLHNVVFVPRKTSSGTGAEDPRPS
Chain of Insulin receptor (Homo sapiens) (P06213 763-1382 limits assumed): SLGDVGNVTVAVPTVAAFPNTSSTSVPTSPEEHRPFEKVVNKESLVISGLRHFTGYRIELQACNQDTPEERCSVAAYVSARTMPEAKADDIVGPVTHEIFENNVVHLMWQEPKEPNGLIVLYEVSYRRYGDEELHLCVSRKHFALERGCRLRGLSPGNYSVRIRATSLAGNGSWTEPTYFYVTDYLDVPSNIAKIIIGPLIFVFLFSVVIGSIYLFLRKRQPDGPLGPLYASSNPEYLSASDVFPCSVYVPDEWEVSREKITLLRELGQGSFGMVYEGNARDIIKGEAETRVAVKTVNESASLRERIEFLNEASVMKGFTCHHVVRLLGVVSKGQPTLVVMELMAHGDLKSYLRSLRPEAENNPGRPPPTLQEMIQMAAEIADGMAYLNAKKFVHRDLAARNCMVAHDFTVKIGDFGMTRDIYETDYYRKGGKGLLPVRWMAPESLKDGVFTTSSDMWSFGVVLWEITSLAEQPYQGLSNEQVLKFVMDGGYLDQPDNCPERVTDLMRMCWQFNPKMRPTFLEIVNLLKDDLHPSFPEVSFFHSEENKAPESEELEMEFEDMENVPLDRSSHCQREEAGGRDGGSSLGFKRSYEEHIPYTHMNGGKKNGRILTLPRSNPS

Chain of Insulin-like growth factor 1 receptor (Homo sapiens) (P08069 31-736 limits assumed): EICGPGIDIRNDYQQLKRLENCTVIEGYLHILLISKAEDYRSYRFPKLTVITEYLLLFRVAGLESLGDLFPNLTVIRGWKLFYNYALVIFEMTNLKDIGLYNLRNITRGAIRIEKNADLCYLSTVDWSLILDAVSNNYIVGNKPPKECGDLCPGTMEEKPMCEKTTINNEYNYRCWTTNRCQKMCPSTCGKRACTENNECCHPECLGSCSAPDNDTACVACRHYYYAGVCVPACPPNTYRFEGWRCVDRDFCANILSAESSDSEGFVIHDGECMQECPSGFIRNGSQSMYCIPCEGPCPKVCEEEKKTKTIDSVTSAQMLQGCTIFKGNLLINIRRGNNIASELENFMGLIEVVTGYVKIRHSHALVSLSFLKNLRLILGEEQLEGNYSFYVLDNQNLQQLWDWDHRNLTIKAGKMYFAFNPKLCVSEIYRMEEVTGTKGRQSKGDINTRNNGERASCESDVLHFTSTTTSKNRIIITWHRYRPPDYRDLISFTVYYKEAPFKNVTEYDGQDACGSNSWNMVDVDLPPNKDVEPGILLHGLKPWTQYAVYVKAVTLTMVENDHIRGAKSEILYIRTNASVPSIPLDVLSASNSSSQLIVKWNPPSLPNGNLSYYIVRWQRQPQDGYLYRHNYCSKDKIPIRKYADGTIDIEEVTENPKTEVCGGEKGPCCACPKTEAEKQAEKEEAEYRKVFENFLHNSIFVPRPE
Chain of Insulin-like growth factor 1 receptor (Homo sapiens) (P08069 741-1367 limits assumed): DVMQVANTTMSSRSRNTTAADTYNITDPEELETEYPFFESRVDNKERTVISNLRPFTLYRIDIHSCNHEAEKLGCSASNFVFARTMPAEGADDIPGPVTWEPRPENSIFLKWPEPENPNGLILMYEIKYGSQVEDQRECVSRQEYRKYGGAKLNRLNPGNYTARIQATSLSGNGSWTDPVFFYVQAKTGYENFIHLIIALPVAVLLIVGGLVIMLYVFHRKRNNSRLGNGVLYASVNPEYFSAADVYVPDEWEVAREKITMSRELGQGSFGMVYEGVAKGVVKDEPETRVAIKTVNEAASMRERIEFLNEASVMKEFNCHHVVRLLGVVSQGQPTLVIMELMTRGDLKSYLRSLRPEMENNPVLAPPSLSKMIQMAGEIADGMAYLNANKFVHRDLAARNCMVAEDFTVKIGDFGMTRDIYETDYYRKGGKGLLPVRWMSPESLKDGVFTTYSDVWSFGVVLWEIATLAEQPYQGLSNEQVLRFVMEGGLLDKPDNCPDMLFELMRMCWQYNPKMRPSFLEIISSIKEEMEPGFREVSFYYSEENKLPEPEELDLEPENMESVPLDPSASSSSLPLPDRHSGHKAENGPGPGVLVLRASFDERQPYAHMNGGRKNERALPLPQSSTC

Broadly, the residual activity is the signal under treatment as a percentage of the control signal. Regarding `CC(=O)O/N=C1\C(=C2\C(=O)Nc3cc(Br)ccc32)Nc2ccccc21`, the residual activity in test [1] is 14%; in [2], 91%; in test [3] it was 74%; in [4] it was 102%; in test [5], 100%; in test [6], 111%. The residual activity in test [7] was found to be 108%; in test [8], 101%; in test [9], 93%; in test [10], 118%.
